Results on 18 compounds are retold here after ChEMBL document CHEMBL1961873, “Compounds: GSK PKIS; Assays: Nanosyn kinase panel” (2012).
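Note: values are mean inhibition figures reported as part of the GSK PKIS dataset.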

Chain of Casein kinase I isoform gamma-2 (Homo sapiens) (P78368 whole entry, looked up, canonical isoform): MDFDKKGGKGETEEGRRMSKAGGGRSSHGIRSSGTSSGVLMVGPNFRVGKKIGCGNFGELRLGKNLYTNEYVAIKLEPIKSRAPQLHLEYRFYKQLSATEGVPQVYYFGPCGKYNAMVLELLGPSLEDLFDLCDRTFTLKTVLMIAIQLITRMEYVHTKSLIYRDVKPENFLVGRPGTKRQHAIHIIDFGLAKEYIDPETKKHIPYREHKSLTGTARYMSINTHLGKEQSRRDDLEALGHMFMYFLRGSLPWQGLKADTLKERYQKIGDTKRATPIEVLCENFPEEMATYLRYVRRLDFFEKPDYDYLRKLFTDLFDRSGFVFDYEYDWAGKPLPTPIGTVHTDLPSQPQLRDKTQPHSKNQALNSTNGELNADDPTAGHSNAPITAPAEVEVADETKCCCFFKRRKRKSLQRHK

The assay concerns the target Casein kinase I isoform gamma-2 (Homo sapiens) (UniProt P78368). The settings on record: at 0.1 µM.
Usually inhibition stands for the drop in the measured response relative to a control, in per cent. As for `CS(=O)(=O)CCNCc1cc(-c2cc3c(Nc4ccc(OCc5cccc(F)c5)c(Cl)c4)ncnc3s2)cs1`, the inhibition worked out at 3.23%.
With `Fc1ccc(-c2c(-c3ccncc3)nc3n2CCS3)cc1`, the inhibition was -1.41%.
As to `Cc1ccc(NC(=O)c2ccoc2)cc1-c1ccc(C(=O)NCC2CC2)cc1`, the inhibition turned out to be 2.62%.
For `NS(=O)(=O)c1ccc(N/N=C2\C(=O)Nc3ccc(-c4cnco4)cc32)cc1` the value was -2.15%; for `O=C(Nc1n[nH]c2cc(-c3cc(F)ccc3F)ccc12)C1CC1`, 2.53%; for `Nc1nccc(-c2c(-c3ccc(F)cc3)ncn2C2CCC(O)CC2)n1` (stereo not drawn), -1.13%.
As to `C[C@@H](Oc1cc(-n2cnc3ccc(OC4CCN(C)CC4)cc32)sc1C(N)=O)c1ccccc1Cl`, the inhibition was found to be 0.26%.
`CCS(=O)(=O)c1ccc(OC)c(Nc2ncc(-c3cccc(-c4ccccc4F)c3)o2)c1`: the inhibition was -0.86%.
Consider `O=C1Nc2ccc(I)cc2C1=Cc1cc(Br)c(O)c(Br)c1`, for which the inhibition was 3.7%.
For `COc1cccc(/C=N/Nc2ncnc3c2cnn3-c2cccc(OC)c2)c1` the value was 3.16%; for `COc1cc2ncn(-c3cc(OCc4cccs4)c(C(N)=O)s3)c2cc1OC`, -1.54%; for `NC(=O)c1ccc(Oc2nccc(-c3c(-c4ccc(F)cc4)ncn3C3CCNCC3)n2)cc1`, 5.16%.
Regarding `CN(C)CCCNc1nccc(-c2c(-c3ccc(F)cc3)nn3cc(C(F)(F)F)ccc23)n1`, the inhibition is -3.5%.
Then `O=C1NC(=O)C(c2cccc(Cl)c2)=C1Nc1ccc(Cl)c(C(=O)O)c1`, with 2.25%.
As for `NC(=O)Cc1ccccc1Oc1nccc(-c2c(-c3ccc(F)cc3)ncn2C2CCNCC2)n1`, the inhibition is 3.59%.
Take `Fc1ccc(-c2ncn(C3CCNCC3)c2-c2ccnc(Oc3ccc(F)c(F)c3)n2)cc1`: the inhibition was -0.65%.
With `O=C(Nc1n[nH]c2cc(-c3ccccc3)ccc12)C1CC1`, the inhibition worked out at 4.46%.
`Cc1nnc(-c2ccc(C)c(-c3ccc(C(=O)NCc4ccc(Cl)cc4)cc3)c2)o1`: the inhibition was -1.05%.
